Source: PubChem BioAssay AID651610 (Broad Institute, 2012)
Among all 360,000 compounds or so, about 3,900 (1.1%) were called active. The sample holds actives, similar compounds and a random draw of the others, so the mix is not that of the screen.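 Rule for the calls: active = mean replicate inhibition score of at least 50 and every replicate individually at or above 50; inconclusive = only one of the two criteria met; inactive = mean below 50 and not all replicates reaching 50.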

Test: inhibitors of HIV-1 Env-driven cell-cell fusion, primary screen, HeLa-JRFL effector, CEM21 target cells, luciferase (AID 651610);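 note: 0% = plate neutral controls and 100% = maraviroc near 300 nM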
Conditions: hits give high values; at 16.7 µM unless noted

Compound | inhibition
COCC(=O)Nc1ccc2c(c1)C(=O)N(C)[C@H]1CC[C@H](CC(=O)Nc3ccccc3)O[C@H]1CO2 | 12.1% (inactive)
O=S(=O)(NCc1ccccc1)c1ccc(S(=O)(=O)N2CCCC2)cc1 | -8.09% [at 12.3 µM] (inactive)
CNC(=O)C[C@@H]1CC[C@H]2[C@H](COc3ccc(NC(=O)C4CC4)cc3C(=O)N2C)O1 | 12% (inactive)
O=C(Nc1ccc(-c2ccccc2)cc1)[C@H]1[C@H](CO)[C@H]2Cn3c(cccc3=O)[C@H]2N1CC1CC1 | -13.3% (inactive)
Cc1ccc(S(=O)(=O)N(C)C[C@H]2Oc3ccc(NC(=O)CCC(F)(F)F)cc3C(=O)N([C@@H](C)CO)C[C@H]2C)cc1 | 9.23% (inactive)
C=CC[n+]1c(-c2ccc(C)cc2)csc1NNC(=O)Nc1ccccc1 | 77.7% [at 12.3 µM] (active)
C[C@H](CO)N1C[C@H](C)[C@@H](CN(C)C(=O)C2CC2)Oc2cc(C#CC3CC3)ccc2S1(=O)=O | 18.8% (inactive)
CO[C@H]1CN(C)C(=O)c2cc(NS(=O)(=O)c3ccccc3)ccc2OC[C@H](C)N(C)C[C@@H]1C | 5.07% (inactive)
CC(C)c1cc(C(=O)NC2CCCCCC2)c2ccccc2n1 | 30.2% [at 12.3 µM] (inactive)
COc1ccc2c3c(n(C)c2c1)[C@@H](CO)N(C(=O)Nc1cccc(F)c1)CC31CCN(Cc2nccs2)CC1 | 23.1% (inactive)
CN1CC(c2ccccc2)C2(COc3ccccc3C2=O)C12C(=O)Nc1ccccc12 (configuration not stated) | 108% [at 12.3 µM] (active)
CC1CCCCN1S(=O)(=O)c1ccc(C(=O)Nc2nnc(-c3cccs3)o2)cc1 (configuration not stated) | 80.2% [at 12.3 µM] (active)
CCCCn1c(SCc2ncc(-c3ccccc3)o2)nc2cc(S(N)(=O)=O)ccc21 | 32.4% [at 12.3 µM] (active)
COc1ccccc1S(=O)(=O)N(C)C[C@@H]1Oc2cc(C#CCC3CCCC3)ccc2S(=O)(=O)N([C@H](C)CO)C[C@H]1C | 34.8% (inactive)
CC(C)NC(=O)N(C)C[C@@H]1OCCCC[C@@H](C)Oc2ccc(NC(=O)c3ccccc3)cc2C(=O)N([C@@H](C)CO)C[C@H]1C | -4.61% (inactive)
Cc1n[nH]c(=O)c2c1nnn2Cc1ccc(F)cc1 | -10.3% [at 12.3 µM] (inactive)
CS(=O)(=O)N(CC(=O)NC1CCCC1)Cc1ccc(F)cc1 | 12.4% [at 12.3 µM] (inactive)
C[C@H](CO)N1C[C@H](C)[C@@H](CN(C)Cc2ccc(C(=O)Nc3ccccc3N)cc2)Oc2c(NC(=O)c3ccc(-c4nccs4)cc3)cccc2C1=O | -33.5% (inactive)
COc1ccc2c3c([nH]c2c1)[C@@H](CO)N(C(C)=O)CC31CN(C(=O)Nc2ccc(F)cc2)C1 | 31% (inactive)
COc1ccc(CNC(=O)c2ccc(-c3cccnc3)c3ccoc23)cc1OC | 55.1% [at 12.3 µM] (active)
O=C(Nc1nc(-c2ccc3c(c2)OCO3)cs1)c1ccncc1 | 71% [at 12.3 µM] (active)
COc1ccc(CNC(=O)C2(CC3CC(c4ccccc4)=NO3)CCN(C(=O)c3cccc(O)c3)CC2)cc1 (configuration not stated) | 65.8% [at 12.3 µM] (active)
C[C@H](O)C#Cc1ccc2c(c1)O[C@@H](CN(C)CC1CCCC1)[C@H](C)CN([C@@H](C)CO)S2(=O)=O | -37.3% (inactive)

Compound | inhibition
NCC[C@@H]1CC[C@@H](NC(=O)C2CCCC2)[C@H](CO)O1 | -16.5% (inactive)
CCOC(=O)[C@]12CCCC=C1N(CCC1=CCCCC1)C(=O)[C@H](CC(=O)NCCCOC)C2 | 20% [at 12.3 µM] (inactive)
O=C(O)CC/C(=C\c1cc2c(cc1Br)OCO2)c1nc2ccccc2s1 | -9.93% [at 12.3 µM] (inactive)
CNC(=O)C[C@@H]1CC[C@H]2[C@@H](COc3ccc(NC(=O)NCc4ccccc4)cc3C(=O)N2C)O1 | -0.208% (inactive)
CC(=O)Nc1ccc(C=Cc2ccc([N+](=O)[O-])cc2)cc1 | -56.5% [at 12.3 µM] (inactive)
C[C@@H]1CN([C@H](C)CO)S(=O)(=O)c2ccc(C#C[C@@H](C)O)cc2O[C@H]1CN(C)C(=O)C1CCCCC1 | -6.31% (inactive)
C/C=C/c1ccc2c(c1)O[C@H](CN(C)C(=O)c1ccc3c(c1)OCO3)[C@@H](C)CN([C@H](C)CO)S2(=O)=O | -3.13% (inactive)
C[C@H](CO)N1C[C@H](C)[C@H](CN(C)S(C)(=O)=O)Oc2ncc(C3=CCCCC3)cc2C1=O | 10.5% (inactive)
CCCCCCCNC(=O)C1(CC2CC(c3cccc(Br)c3)=NO2)CCN(C(=O)c2cc(OCC)c(OCC)c(OCC)c2)CC1 (configuration not stated) | 28.1% [at 12.3 µM] (inactive)
Cc1ccccc1C1CC(c2cccs2)=NN1S(C)(=O)=O (configuration not stated) | -91.6% [at 12.3 µM] (inactive)
CCCNC(=O)N1C[C@@H](O)COC[C@@H]2O[C@H](CC(=O)N3CCN(C)CC3)CC[C@H]21 | -4.93% (inactive)
CO[C@H]1CN(C)C(=O)c2cc(NC(=O)c3ccccc3)ccc2OC[C@H](C)NC[C@H]1C | -18.7% (inactive)
CN(c1ccc2nc3ccccc3c(=O)n2n1)C1CCCCC1 | 68.2% [at 12.3 µM] (active)
COc1ccccc1CNc1nc(Nc2ccccc2Cl)c2sccc2n1 | 20.5% [at 12.3 µM] (inactive)
CCCOc1cccc(C(=O)NCCCNC(=O)c2cccnc2)c1 | 11.1% [at 12.3 µM] (inactive)
C[C@H]1CN([C@@H](C)CO)C(=O)Cc2cc(NS(=O)(=O)c3ccc(F)cc3)ccc2O[C@H]1CN(C)Cc1ccc(C(F)(F)F)cc1 | -1.59% (inactive)
C[C@@H]1CN([C@H](C)CO)C(=O)c2cc(NC(=O)c3ccncc3)ccc2O[C@H]1CN(C)Cc1ccc(Oc2ccccc2)cc1 | -5.1% (inactive)
C[C@@H]1CN([C@H](C)CO)S(=O)(=O)c2ccc(C#CCN(C)C)cc2O[C@@H]1CN(C)C | 5.39% (inactive)
C[C@H](CO)N1C[C@H](C)[C@H](CN(C)C(=O)Nc2ccc(C(F)(F)F)cc2)Oc2ccc(NS(=O)(=O)c3cn(C)cn3)cc2CC1=O | 10.7% (inactive)
CC1CCCN(c2cccc3c2S(=O)(=O)N(Cc2ccc(F)cc2)[C@@H](C)[C@H](c2ccccc2)O3)C1 (some centres not stated) | -2.41% [at 12.3 µM] (inactive)
C[C@@H]1CCCCO[C@@H](CN(C)Cc2ccc(C(=O)O)cc2)[C@@H](C)CN([C@@H](C)CO)C(=O)c2cc(NC(=O)Nc3ccc(C(F)(F)F)cc3)ccc2O1 | -4.94% (inactive)
Cc1cc(C(C)(C)C)oc1C(=O)N(CC(=O)NC1CCCC1)Cc1ccc(Cl)cc1 | 73.7% [at 12.3 µM] (active)
CCc1ccc(CN(C)C(=O)CCc2nnc(-c3ccc(-c4ccccc4)cc3)o2)nc1 | 55.8% [at 12.3 µM] (active)

Compound | inhibition
CCCC(=O)Nc1ccc2c(c1)OC[C@@H](C)N(CC1CCOCC1)C[C@H](C)[C@H](OC)CN(C)C2=O | -7.57% (inactive)
CCOC(=O)C1=CC[C@@H](c2ccccc2)N(S(=O)(=O)c2ccc(C)cc2)[C@H]1c1ccc(CC)cc1 | 44.3% [at 12.3 µM] (inactive)
O=C(Nc1cccn(Cc2ccccc2Cl)c1=O)NC1CCCCC1 | -4.39% [at 12.3 µM] (inactive)
CC1(C)OC(=O)C2=C(CC(CCc3ccccc3)OC2c2ccc(Cl)cc2)O1 (configuration not stated) | -17.2% [at 12.3 µM] (inactive)
COC(C(=O)Nc1ccc(S(=O)(=O)Nc2ccc(C)c(C)c2)cc1)c1ccccc1 (configuration not stated) | -13.7% [at 12.3 µM] (inactive)
COC(=O)C[C@H]1CC[C@H](NC(=O)c2ccccc2)[C@@H](CO)O1 | -4.18% (inactive)
CSCCC(NC(=O)c1ccccc1)C(=O)N1CCN(Cc2ccc(Cl)cc2)CC1 (configuration not stated) | 11.5% [at 12.3 µM] (inactive)
COc1ccc(-c2cnc3c(c2)C(=O)N([C@@H](C)CO)C[C@H](C)[C@H](CN(C)C(=O)Cc2cccnc2)O3)cc1 | -3.34% (inactive)
C[C@@H]1CN([C@H](C)CO)C(=O)c2cc(C3=CCCC3)cnc2O[C@@H]1CN(C)C(=O)Nc1ccc(F)cc1 | 4.49% (inactive)
CCc1ccc(N(CC(=O)NCc2cccnc2)S(=O)(=O)c2ccccc2)cc1 | 10.5% [at 12.3 µM] (inactive)
CC(C)(C)NC(=O)C(CCc1ccccc1)n1c(=O)c(-c2ccccc2)nc2ccccc21 (configuration not stated) | 20.1% [at 12.3 µM] (inactive)
COc1ccc(S(=O)(=O)N(C)C[C@H]2Oc3ccc(NC(=O)Nc4ccccc4)cc3CC(=O)N([C@H](C)CO)C[C@@H]2C)cc1 | -2.93% (inactive)
CC12C(=O)N(c3ccccc3)C(=O)C1C(c1ccccc1)N1CCCN12 (configuration not stated) | 6.12% [at 12.3 µM] (inactive)
C[C@H](CO)N1C[C@H](C)[C@H](CN(C)S(=O)(=O)c2cccs2)Oc2ccc(NS(=O)(=O)c3ccccc3)cc2C1=O | 37% (inactive)
CCOC(=O)N1CCN(Cc2nc(Cc3cccc(C(F)(F)F)c3)no2)CC1 | -3.49% [at 12.3 µM] (inactive)
COC(=O)CN(C(=S)Nc1ccc(Cl)cc1)C1CC(=O)N(c2ccc(OC)cc2)C1=O (configuration not stated) | -3.79% [at 12.3 µM] (inactive)
C[C@@H]1CN([C@@H](C)CO)C(=O)c2cccc(NC(=O)c3ccc(-c4nccs4)cc3)c2O[C@H]1CN(C)Cc1ccc(Cl)c(Cl)c1 | 38.1% (inactive)
C[C@H]1CN([C@@H](C)CO)S(=O)(=O)c2ccc(C#CC3CCCC3)cc2O[C@@H]1CN(C)C(=O)c1cccc(F)c1 | 33.9% (inactive)
COc1ccc(CN(C)C[C@@H]2OCCCC[C@@H](C)Oc3ccc(NC(=O)Nc4ccc(C(F)(F)F)cc4)cc3C(=O)N([C@H](C)CO)C[C@H]2C)cc1 | 40.3% (inactive)
COCC(=O)N1C[C@@H](C)[C@H](OC)CN(C)C(=O)c2cc(NC(=O)c3cc(C)on3)ccc2OC[C@@H]1C | -4.38% (inactive)
O=C(Cc1ccncc1)NCC[C@H]1CC[C@H](NC(=O)C2CC2)[C@H](CO)O1 | 4.94% (inactive)
